Reference: PubChem BioAssay AID1508601 (ICCB-Longwood Screening Facility, Harvard Medical School, 2020)
About 85 (1%) of roughly 5,700 compounds were called active. The sample holds actives, similar compounds and a random draw of the others, so the mix is not that of the screen. Rule as the data show it: active = p53-positive nuclei above about 36% (passing the limit was not always enough); inactive = the rest.

Experiments:
[1] = nuclear p53 accumulation, HPV+ cells – imaging, p53-positive nuclei imaging, 24 h, 48 h (AID 1508601); conditions: 24/48 h
[2] = biological target: Cellular tumor antigen p53 (Homo sapiens) (UniProt P04637); assay: as above; conditions: 24/48 h, stronger effect = higher value
Sequence of Cellular tumor antigen p53 (Homo sapiens) (P04637 whole entry, looked up): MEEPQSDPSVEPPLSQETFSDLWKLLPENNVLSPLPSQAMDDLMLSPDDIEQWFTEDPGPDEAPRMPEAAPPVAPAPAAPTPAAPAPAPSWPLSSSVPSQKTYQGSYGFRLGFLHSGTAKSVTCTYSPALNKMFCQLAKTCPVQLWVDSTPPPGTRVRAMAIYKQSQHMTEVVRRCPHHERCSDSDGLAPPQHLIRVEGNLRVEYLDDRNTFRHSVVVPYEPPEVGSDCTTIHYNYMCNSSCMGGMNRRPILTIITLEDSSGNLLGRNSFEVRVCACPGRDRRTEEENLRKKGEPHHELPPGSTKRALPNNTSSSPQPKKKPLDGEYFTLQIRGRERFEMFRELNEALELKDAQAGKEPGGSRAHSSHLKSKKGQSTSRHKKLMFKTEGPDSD

Nc1ccn(C2C=C(CO)C(O)C2O)c(=O)n1 (stereo not drawn)
nuclei count, normalised ([1]; measured here: cell number at 24 h, Library stock concentration: 500 nM): 108% | nuclei count, normalised ([1]; measured here: cell number at 24 h, Library stock concentration: 1.5 uM): 117% | nuclei count, normalised ([1]; measured here: cell number at 24 h, Library stock concentration: 4.6 uM): 110% | nuclei count, normalised ([1]; measured here: cell number at 24 h, Library stock concentration: 13.7 uM): 119% | nuclei count, normalised ([1]; measured here: cell number at 24 h, Library stock concentration: 41 uM): 115% | nuclei count, normalised ([1]; measured here: cell number at 24 h, Library stock concentration: 123 uM): 83.8% | nuclei count, normalised ([1]; measured here: cell number at 24 h, Library stock concentration: 370 uM): 70% | nuclei count, normalised ([1]; measured here: cell number at 24 h, Library stock concentration: 1.111 mM): 73.4% | nuclei count, normalised ([1]; measured here: cell number at 24 h, Library stock concentration: 3.333 mM): 65.6% | nuclei count, normalised ([1]; measured here: cell number at 24 h, Library stock concentration: 10 mM): 65.3% | nuclei count, normalised ([1]; measured here: cell number at 48 h, Library stock concentration: 500 nM): 109% | nuclei count, normalised ([1]; measured here: cell number at 48 h, Library stock concentration: 1.5 uM): 111% | nuclei count, normalised ([1]; measured here: cell number at 48 h, Library stock concentration: 4.6 uM): 111% | nuclei count, normalised ([1]; measured here: cell number at 48 h, Library stock concentration: 13.7 uM): 117% | nuclei count, normalised ([1]; measured here: cell number at 48 h, Library stock concentration: 41 uM): 105% | nuclei count, normalised ([1]; measured here: cell number at 48 h, Library stock concentration: 123 uM): 67.3% | nuclei count, normalised ([1]; measured here: cell number at 48 h, Library stock concentration: 370 uM): 54.3% | nuclei count, normalised ([1]; measured here: cell number at 48 h, Library stock concentration: 1.111 mM): 57.7% | nuclei count, normalised ([1]; measured here: cell number at 48 h, Library stock concentration: 3.333 mM): 52.7% | nuclei count, normalised ([1]; measured here: cell number at 48 h, Library stock concentration: 10 mM): 52% | p53-positive nuclei, normalised ([2]; Library stock concentration: 500 nM): -0.14% (inactive) | p53-positive nuclei, normalised ([2]; Library stock concentration: 1.5 uM): -0.145% (inactive) | p53-positive nuclei, normalised ([2]; Library stock concentration: 4.6 uM): 0.0813% (inactive) | p53-positive nuclei, normalised ([2]; Library stock concentration: 13.7 uM): -0.00208% (inactive) | p53-positive nuclei, normalised ([2]; Library stock concentration: 41 uM): -0.138% (inactive) | p53-positive nuclei, normalised ([2]; Library stock concentration: 123 uM): 0.289% (inactive) | p53-positive nuclei, normalised ([2]; Library stock concentration: 370 uM): -0.0266% (inactive) | p53-positive nuclei, normalised ([2]; Library stock concentration: 1.111 mM): 0.668% (inactive) | p53-positive nuclei, normalised ([2]; Library stock concentration: 3.333 mM): 0.138% (inactive) | p53-positive nuclei, normalised ([2]; Library stock concentration: 10 mM): 0.496% (inactive) | p53-positive nuclei, normalised ([2]; measured here: p53 positive nuclei at 24 h, Library stock concentration: 500 nM): 0.0935% | p53-positive nuclei, normalised ([2]; measured here: p53 positive nuclei at 24 h, Library stock concentration: 1.5 uM): -0.093% | p53-positive nuclei, normalised ([2]; measured here: p53 positive nuclei at 24 h, Library stock concentration: 4.6 uM): -0.13% | p53-positive nuclei, normalised ([2]; measured here: p53 positive nuclei at 24 h, Library stock concentration: 13.7 uM): 0.115% | p53-positive nuclei, normalised ([2]; measured here: p53 positive nuclei at 24 h, Library stock concentration: 41 uM): -0.0784% | p53-positive nuclei, normalised ([2]; measured here: p53 positive nuclei at 24 h, Library stock concentration: 123 uM): 0.089% | p53-positive nuclei, normalised ([2]; measured here: p53 positive nuclei at 24 h, Library stock concentration: 370 uM): 0.146% | p53-positive nuclei, normalised ([2]; measured here: p53 positive nuclei at 24 h, Library stock concentration: 1.111 mM): 0.68% | p53-positive nuclei, normalised ([2]; measured here: p53 positive nuclei at 24 h, Library stock concentration: 3.333 mM): 0.184% | p53-positive nuclei, normalised ([2]; measured here: p53 positive nuclei at 24 h, Library stock concentration: 10 mM): 0.519%

CCCCC/C=C\C/C=C\C/C=C\CCCCCCC(=O)OC
nuclei count, normalised ([1]; measured here: cell number at 24 h, concentration not given here): 114% | nuclei count, normalised ([1]; measured here: cell number at 48 h, concentration not given here): 108% | p53-positive nuclei, normalised ([2]; concentration not given here): 0.0353% (inactive) | p53-positive nuclei, normalised ([2]; measured here: p53 positive nuclei at 24 h, concentration not given here): 0.00725%

CCC(C)C(NC(=O)C(CCC(=O)O)NC(=O)C(CC(C)C)NC(=O)C1CN=C(C(N)C(C)C)S1)C(=O)NC1CCCCNC(=O)C(CC(N)=O)NC(=O)C(CC(=O)O)NC(=O)C(Cc2cnc[nH]2)NC(=O)C(Cc2ccccc2)NC(=O)C(C(C)CC)NC(=O)C(CCCN)NC1=O (stereo not drawn)
nuclei count, normalised ([1]; measured here: cell number at 24 h, Library stock concentration: 3.33 mM): 97.5% | nuclei count, normalised ([1]; measured here: cell number at 48 h, Library stock concentration: 3.33 mM): 99% | p53-positive nuclei, normalised ([2]; Library stock concentration: 3.33 mM): -0.136% (inactive) | p53-positive nuclei, normalised ([2]; measured here: p53 positive nuclei at 24 h, Library stock concentration: 3.33 mM): -0.227%
